Type in all cases: functional
The target of test [1] is Solute carrier family 2, facilitated glucose transporter member 1 (Homo sapiens) (UniProt P11166). The test can be described thus: ST_JUDE_LEISH: Cytotoxicity at 2uM final concentration against transgenic Leishmania Mexicana promastigotes LmGLUT1 that are glucose transport deficient and complemented with the human glucose transporter GLUT1. Activity is measured by DNA content using SYBR green in vitro.

Test [2] concerns the target Hexose transporter 1 (Plasmodium falciparum) (UniProt O97467). The test can be described thus: ST_JUDE_LEISH: Cytotoxicity at 2uM final concentration against transgenic Leishmania Mexicana promastigotes LmPfHT that are glucose transport deficient and complemented with the Plasmodium falciparum hexose transporter. Activity is measured by DNA content using SYBR green in vitro.

Test [3] has as its target Glucose transporter (Leishmania mexicana) (UniProt O61059). Briefly: ST_JUDE_LEISH: Cytotoxicity at 2uM final concentration against transgenic Leishmania Mexicana promastigotes LmGT2 that are glucose transport deficient and complemented with the L. Mexicana glucose transporter 2. Activity is measured by DNA content using SYBR green in vitro.

Solute carrier family 2, facilitated glucose transporter member 1 (Homo sapiens), sequence (P11166 whole entry): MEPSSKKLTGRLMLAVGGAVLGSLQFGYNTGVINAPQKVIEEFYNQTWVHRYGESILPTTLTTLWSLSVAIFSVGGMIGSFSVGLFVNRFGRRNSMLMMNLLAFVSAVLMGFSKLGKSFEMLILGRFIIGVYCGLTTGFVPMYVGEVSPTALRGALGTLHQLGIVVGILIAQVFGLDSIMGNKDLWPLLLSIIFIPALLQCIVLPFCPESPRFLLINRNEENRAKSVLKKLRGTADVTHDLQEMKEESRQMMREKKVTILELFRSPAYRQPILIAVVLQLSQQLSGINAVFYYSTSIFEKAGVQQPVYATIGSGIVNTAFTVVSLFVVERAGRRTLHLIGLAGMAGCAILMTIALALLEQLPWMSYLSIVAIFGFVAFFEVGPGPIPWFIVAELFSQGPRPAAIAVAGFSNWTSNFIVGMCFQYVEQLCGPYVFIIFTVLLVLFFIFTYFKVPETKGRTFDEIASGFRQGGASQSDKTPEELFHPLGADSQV

Consider `CC(=O)c1ccc(NC(=O)Nc2ccc3nccc(N4CCN(C)CC4)c3c2)cc1`, for which the results for the inhibition in test [1], in test [2] and in test [3] were 1.22%, 1.77% and 1.46%, respectively.

As to `CC(C)(CNCc1cc(Cl)cc(Cl)c1)c1nc(-c2ccnc(N)n2)c(-c2ccc(Cl)c(O)c2)[nH]1`, the inhibition (commonly the drop in the measured response relative to a control, in per cent) in test [1] is -0.09%; in test [2], 0.95%; in test [3] it was 2.11%.

As for `CC(=O)Nc1ccc(CN(C)C2CCN(c3cc(NC(=O)c4cccc(C)c4)ccn3)CC2)cc1`, the inhibition came out at 2.4% in test [1], 3.41% in test [2] and 2.5% in test [3].

As for `O=C(NCCc1ccc(Cl)c(Cl)c1)[C@@H]1CCCN1C(=O)c1ccc(O)c(-c2cccc(C(F)(F)F)c2)c1`, the inhibition in test [1] was 1.34%; in test [2], -0.04%; in test [3], -2.44%.

Consider `Cc1cc(-c2cccc(CNC3CCN(C)CC3)c2)ccc1S(=O)(=O)NC1CCC1`, for which the results for the inhibition in test [1], in test [2] and in test [3] were 2.28%, 1.62% and 0.45%, respectively.

As for `CCCc1nc2c(N3CCCN(C(=O)NC4CCCCC4)CC3)cccc2n1Cc1ccccn1`, the inhibition in test [1] was -2%; in test [2], -1.61%; in test [3], -1.29%.

Turning to `CCN(CC)CC(O)Cc1c2ccc([N+](=O)[O-])cc2nc2cc(OC)c(OC)cc12` (stereo unspecified), the inhibition in test [1] is 0.42%; in test [2], 1.89%; in test [3] it was -1.11%.

Turning to `CNCCNCc1ccc(-c2ccc(-c3nc4cc(C(F)(F)F)ccc4[nH]3)cc2)cc1`, the figures for the inhibition in test [1], in test [2] and in test [3] were -0.49%, 3.17% and 2.46%, respectively.

Take `CCCc1cc(Cc2cnc(N)nc2N)cc(CC)c1O`: the figures for the inhibition in test [1], in test [2] and in test [3] were 1.7%, 0.94% and 0.25%, respectively.

In the case of `Cc1cccc2nc(-c3cccc(-c4cccc(NC(=O)c5cncn5C)c4)c3)[nH]c12`, the inhibition was -0.07% in test [1], 3.4% in test [2] and 4.6% in test [3].

`COc1ccc2nccc([C@@H](O)CN3CCC(NCc4cc5cccc(O)c5[nH]4)CC3)c2c1`: the inhibition in test [1] was 1.85%; in test [2], 2.02%; in test [3], 3.77%.

Regarding `OCC1CCN(Cc2cccc(-c3cccc(-c4nc5cc(C(F)(F)F)ccc5[nH]4)c3)c2)CC1`, the figures for the inhibition in test [1], in test [2] and in test [3] were 2.74%, 0.35% and 0.14%, respectively.

As to `COc1ccc(C=NNc2ccnc3cc(F)c(C)cc23)c2ccccc12`, the results for the inhibition in test [1], in test [2] and in test [3] were 8.78%, 8.43% and 4.95%, respectively.

For `CCOc1ccccc1CNc1nccc(NCc2ccc(Cl)cc2Cl)n1`, the inhibition in test [1] is 31.3%; in test [2], 21.2%; in test [3] it was 9.92%.

With `CCn1c(-c2nonc2N)nc2c(-c3cccc(NC(=O)Nc4cccc(C(F)(F)F)c4)c3)ncc(OCCCN)c21`, the inhibition in test [1] worked out at 2.47%; in test [2] it was 1.37%; in test [3] it was 0.62%.

In the case of `O=S(=O)(NCCN1CCCC1)c1cccc(-c2ccc(CNCc3ccc(F)cc3)cc2)c1`, the inhibition in test [1] is 7.08%; in test [2] it was 3.37%; in test [3], 4.19%.

As to `Cc1cc(N(C)C2CCN(C)C2)nc(Nc2ccccc2Cl)n1` (stereo unspecified), the inhibition is 1.12% in test [1], 2.69% in test [2] and 2.94% in test [3].

In the case of `CC(C)CCN1CCCN(Cc2cccc(NC(=O)c3ccc(Cl)c(Cl)c3)c2)CC1`, the inhibition in test [1] is -1.69%; in test [2], -1.38%; in test [3] it was -3.74%.

Turning to `N#Cc1cccc(C(O)C2CN(CCC3CCCCC3)CCC2(O)c2ccccc2)c1` (stereo unspecified), the inhibition was -1.82% in test [1], -0.13% in test [2] and 2.48% in test [3].

In the case of `COc1ccc(C=Cc2ccc(-c3c(C)[nH]c(C)c(Cl)c3=O)cc2)cc1OC`, the inhibition was -0.83% in test [1], -2.94% in test [2] and 0.92% in test [3].

Regarding `CC(C)(C)c1ccc(NC(=O)c2cccc(CN3CCCN(CC4CCCCC4)CC3)c2)cc1`, the inhibition in test [1] came out at 3.24%; in test [2], 1.77%; in test [3], 3.88%.

With `N=C(N)c1ccc(Nc2nc(Nc3ccc(-c4ccccc4)cc3)ncc2[N+](=O)[O-])cc1`, the inhibition was 3.15% in test [1], 3.65% in test [2] and 3.44% in test [3].

For the compound `Cc1cccc(Cl)c1Nc1nnc(-c2cccc(C(=O)NC[C@@H]3CC[C@H]4C[C@@H]3C4(C)C)c2)o1`, the inhibition in test [1] came to 10.6%; in test [2], 8.97%; in test [3], 6.65%.

For the compound `c1cncc(-c2cc(N3CCc4ccccc4C3)nc(-c3ccncc3)n2)c1`, the inhibition worked out at 8.78% in test [1], 7.89% in test [2] and 4.28% in test [3].

On to `COc1ccc2ncc(F)c([C@H](O)CN3CCC(NCc4ccc5c(c4)OCCO5)CC3)c2c1`, for which the inhibition turned out to be 4.19% in test [1], 2.23% in test [2] and 1.28% in test [3].

For the compound `COc1ccc(Cc2c(C)nc3nc(N)nc(N)c3c2C)cc1OC`, the results for the inhibition in test [1], in test [2] and in test [3] were 13.6%, 15% and 12.1%, respectively.

For `O[C@H]1[C@H](OCc2ccc(-c3ccccc3)cc2)CC[C@@H]1N1CCCCC1`, the inhibition in test [1] is 0.73%; in test [2], 1.54%; in test [3], 8.6%.

Consider `COc1cc(NC(=O)/C=C/c2ccccc2OC(F)(F)F)cc(OCCN2CCCCC2)c1`, for which the inhibition was 2.6% in test [1], 1.06% in test [2] and 1.67% in test [3].

As for `O=C(NC1CC1)c1ccc(N2CCC(COc3cccc(F)c3)CC2)nc1`, the inhibition in test [1] came out at 5.26%; in test [2], 4.16%; in test [3], 6.94%.

On to `CC(C)(C)c1ccc(C(=O)N2CCC3(CC2)C(=O)N(CC(=O)NCC2CCCO2)CN3c2ccccc2)cc1` (stereo unspecified), for which the inhibition in test [1] is 0.44%; in test [2], 4.61%; in test [3], 0.02%.

For the compound `CCOC(=O)c1[nH]c2cc(Cl)cc(Cl)c2c1/C=C/C(=O)Nc1ccc(-c2cnc(NC(C)=O)[nH]2)cc1`, the inhibition in test [1] is -1.61%; in test [2], -2.31%; in test [3] it was -1.73%.

Turning to `O=[N+]([O-])c1cccc(CNCC2CCC(CNCc3cccc([N+](=O)[O-])c3)CC2)c1` (stereo unspecified), the inhibition in test [1] was 2.25%; in test [2], -2.59%; in test [3], 1.26%.

(Values after ChEMBL document CHEMBL3433997, “St. Jude Leishmania screening dataset” (2016).)
